About 3,200 (25%) of roughly 13,000 compounds showed an effect of 50% or more. Some of the results follow.

This assay relates to P. falciparum stage V gametocytes. Also on record: BacTiter-Glo ATP luminescence viability of purified stage V gametocytes in 384-well plates, per cent inhibition versus DMSO. Conditions: 48 h, 5 µM; inhibitor.
For `O=C(O)C(F)(F)F.c1cncc(CCNCc2cccc(-c3ccc(-c4nc5ccccc5[nH]4)s3)c2)c1` [TCMDC-132877], the “% Inhibition” value is -12.84%. As for `O=[N+]([O-])c1ccc(Nc2nc(N/N=C/c3cccc(O)c3)nc(N3CCCC3)n2)cc1` [TCMDC-123855], the “% Inhibition” value is listed as 36.76%.

`O=C(Nc1ccc(Cl)cc1)Nc1ccc(OCC(O)CN2CCCCC2)cc1` (stereo not drawn) [TCMDC-123519]: the “% Inhibition” value is given as 4.072%. On to `O=C(NCCc1ccccc1F)c1ccc(N2CCN(c3ccncc3)CC2)cn1` [TCMDC-135154], for which the “% Inhibition” value worked out at -6.834%. Regarding `Fc1ccccc1-c1cc(Nc2ccncc2)nc(-c2cccnc2)n1` [TCMDC-125415], the “% Inhibition” value is 17.65%. `CNc1ccc(CNCc2ccc(-c3ccc(-c4nc5cc(C(F)(F)F)ccc5[nH]4)s3)cc2)cc1.O=C(O)C(F)(F)F` [TCMDC-132985]: the “% Inhibition” value is given as 42.48%. Regarding `CCOC(=O)c1ccc(NC(=O)N[C@@H](Cc2ccccc2)C(=O)NC2CCN(Cc3ccc(OCCCN(C)C)cc3)C2)cc1` (some centres unmarked) [TCMDC-140501], the “% Inhibition” value was determined as 106.4%. For `CCc1ccc(-n2cc(C(=O)c3cc(Br)ccc3O)cc(C#N)c2=O)cc1` [TCMDC-125186] the value was 9.775%; for `COc1cc(F)c2nccc([C@@H](O)CN3CCC(NC(=O)OCc4ccccc4)C(F)C3)c2c1` (some centres unmarked) [TCMDC-141734], -30.04%. For `NC(N)=NCCCN(Cc1ccccc1)c1ccccc1` [TCMDC-131836] the value was 40.87%; for `CCCCCCN1CCC(NCc2ccc(CN(C)C)cc2)CC1` [TCMDC-141662], 16.26%. For `Cn1ccc2c3c(N)nc(N)nc3ccc21` [TCMDC-139863], the “% Inhibition” value is listed as 5.526%. For `CCN(CC)CCCC(C)N=C(Nc1ccc(C#N)cc1O)Nc1ccccc1Br` (stereo not drawn) [TCMDC-140130] the value was 34.96%. For `O=C(Nc1ccc(Cl)cc1)Nc1cccc(CCNCc2ccccc2)c1` [TCMDC-141913], the “% Inhibition” value was 74.03%. Turning to `Cc1ccc(O)c(C(=O)c2cc(C(=O)Nc3ccccc3C)c(=O)n(-c3ccccc3C)c2)c1` [TCMDC-123627], the “% Inhibition” value is 58.98%. Turning to `COc1ccc(-c2ccc(NC(=O)c3ccc(Cl)cc3)cc2)cc1CN1CCCN(C)CC1` [TCMDC-132510], the “% Inhibition” value came out at 104.3%. For `O=C(CCN1CCCCC1)Nc1ccc(Nc2nccc(NCC(O)c3ccccc3)n2)cc1` (centres unmarked) [TCMDC-136464], the “% Inhibition” value amounted to -29.58%. For `c1ccc(CN2CCN(c3cc(-c4cncc(-c5ccccc5)c4)nc(-c4ccccc4)n3)CC2)cc1` [TCMDC-125589], the “% Inhibition” value is recorded as -13.47%. In the case of `N#Cc1ccc2c(c1)CCN(CCC1CCC(NC(=O)/C=C/c3cc(Br)cs3)CC1)CC2` (centres unmarked) [TCMDC-139841], the “% Inhibition” value is on record as -33.15%.

`NC(N)=Nc1nc(-c2cc(NC(=O)C(F)(F)F)cc([N+](=O)[O-])c2)cs1` [TCMDC-137440]: the “% Inhibition” value is -35.18%. On to `FC(F)(F)COc1c(CCNCCCCNCCc2ccc3ccccc3c2OCC(F)(F)F)ccc2ccccc12` [TCMDC-137169], for which the “% Inhibition” value is 119.3%. As for `CC(C)(C)C1CC(=O)CC2C(=O)N(C3CCCCC3)C(=O)C21` (centres unmarked) [TCMDC-139129], the “% Inhibition” value is -1.455%. For `O=C(/C=C/c1ccc(Cl)c(Cl)c1)N1CCC(CCN2CCC(c3c[nH]c4ccccc34)CC2)CC1` [TCMDC-139620] the value was 8.374%; for `C=C(C)CSc1nc2c(c(=O)n1Cc1ccco1)C1(CCCCC1)Cc1ccccc1-2` [TCMDC-123895], 6.726%. For the molecule `O=C(NCC1CCN(CCN2CCC(c3cn(CCO)c4ccccc34)CC2)CC1)c1ccc(-c2ccc(C(F)(F)F)cc2)cc1` [TCMDC-138856], the “% Inhibition” value is listed as 114.3%. For `Clc1ccc(CNCCCCCCCNCc2ccc(Cl)c(Cl)c2)cc1Cl` [TCMDC-138075] the value was 16.46%. Take `Cc1cc2ccc(-c3cccc(CN)c3)cc2nc1N` [TCMDC-137624]: the “% Inhibition” value is given as 65.41%. In the case of `Cc1cc(O)c2c(c1)OC(C)(C)C=C2C1=CCN(Cc2ccccc2)CC1` [TCMDC-131313], the “% Inhibition” value stood at -37.74%. For `FC(F)(F)CNc1nc(Nc2ccc3ncccc3c2)nc2[nH]ccc12` [TCMDC-132120], the “% Inhibition” value is given as 26.12%. In the case of `COc1ccc(-c2ccc(NC(=O)c3cccc(Cl)c3)cc2)cc1CN1CCN(C)CC1` [TCMDC-132526], the “% Inhibition” value was found to be 82.79%. Consider `CC(=O)Nc1ccc(CN2CCC(N(C)c3cc(NC(=O)c4cccs4)ccn3)CC2)cc1` [TCMDC-134971], for which the “% Inhibition” value is -6.674%. `Cc1cc(Nc2ccncc2)n2nc(C)c(-c3ccccc3Cl)c2n1` [TCMDC-124918]: the “% Inhibition” value was 99.62%. On to `CN1CCC(NCc2cccc(-c3ccc(S(=O)(=O)NCc4ccccc4)cc3)c2)CC1` [TCMDC-132213], for which the “% Inhibition” value is 49.72%. Consider `CS(=O)(=O)NCCCNCc1cccc(-c2cccc(-c3nc4ccc(F)cc4[nH]3)c2)c1` [TCMDC-133075], for which the “% Inhibition” value is on record as -24.93%. As for `CCCc1ccc(NC(=O)c2ccc(CN3CCCN(Cc4ccc(OC)cc4)CC3)cc2)cc1` [TCMDC-136422], the “% Inhibition” value is 91.61%. The figure for `COc1cc(NC2=NS(=O)(=O)c3cc(Cl)ccc3N2C)cc(OC)c1OC` [TCMDC-134208] is 87.41%; for `Cc1cccc2[nH]c(-c3ccc(-c4cccc(NC(=O)c5cncn5C)c4)cc3)nc12` [TCMDC-137057] it is -16.54%. On to `COc1ccc(Cc2cnc(N)nc2N)cc1OCCCOc1ccccc1` [TCMDC-137364], for which the “% Inhibition” value was -5.696%.

As for `CCc1ccc(NC(=O)c2cccc(CN3CCCN(CC4CCCCC4)CC3)c2)cc1` [TCMDC-135988], the “% Inhibition” value turned out to be -39.09%.

Consider `O=C(Nc1ccc(CN2CCN(S(=O)(=O)c3cccc(Cl)c3)CC2)cc1)c1cccs1` [TCMDC-136319], for which the “% Inhibition” value was found to be 27.89%. As to `CCCCN(CCCC)CCNC(=O)c1ccc(-c2nc3ccc(Cl)cc3[nH]2)c(OCC)c1` [TCMDC-140909], the “% Inhibition” value is -44.96%. Consider `CCCCC#Cc1cnc2nc(N)[nH]c(=O)c2n1` [TCMDC-137943], for which the “% Inhibition” value is 7.746%. For the molecule `CCc1ccccc1N=C1c2c(cccc2[N+](=O)[O-])C(=O)C1C(C)=O` (centres unmarked) [TCMDC-125760], the “% Inhibition” value is -10.56%. Consider `Cc1nn(-c2ccc(Cl)cc2)c2[nH]c(CN3CCN(c4cccc(Cl)c4)CC3)cc(=O)c12` [TCMDC-124869], for which the “% Inhibition” value was found to be 23.11%.

A word on the % Inhibition: it is the drop in the measured response relative to a control, in per cent.

The record behind these values is paper PMC4552634, “A New Set of Chemical Starting Points with Plasmodium falciparum Transmission-Blocking Potential for Antimalarial Drug Discovery” (PLoS ONE, 2015).
